NPC1 prom act: qHTS Assay for NPC1 Promoter Activators | Huh7 NPC1 promoter luciferase reporter, 24 h | Potency, µM (top dose mostly 9.22 µM), usual class: activators | 320,000 tested, 2.4% active | AID 485313, 2010; further: nearly all actives have a fitted effect of over 60% in size
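Stable NPC1-promoter luciferase Huh7 line; cpd (DMSO) 24 h, 37 °C, 5% CO2; Amplite luciferase reagent 10 min RT; luminescence readout. qHTS format.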
SMN2 splice up: qHTS Assay for Enhancers of SMN2 Splice Variant Expression. Potency, µM (titrated, usually from 46.1 µM), usual class: activators. AID 1458, 2008. HEK293 SMN2-luciferase splicing reporter, luminescence, 30-36 h. 210,000 tested, 2.8% active; further: nearly all actives have a fitted effect of over 55% in size
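qHTS luciferase splicing reporter: luminescence rises when SMN2 exon 7 is included in transfected HEK293 cells. Compound exposure lasted 30-36 h at 37C, with 4.5 mM final sodium butyrate as control, followed by a ONE-Glo read.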
Rab9 prom act: qHTS Assay for Rab9 Promoter Activators | Huh7 Rab9 promoter-luciferase reporter, luminescence, 24 h | Potency, µM (highest dose often 9.22 µM), most hits filed as activators | 320,000 tested, 2.8% active | AID 485297, 2010; further: nearly all actives have a fitted effect of over 60% in size
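Using Huh7 cells stably transfected with Rab9 promoter–luciferase, compounds were incubated 24 h at 37 °C, 5% CO2; luciferase luminescence was read 10 min after reagent addition.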
FLuc counter: qHTS profiling assay for firefly luciferase inhibitor/activator using purifed enzyme and Km concentrations of substrates (counterscreen for miR-21 project) | Luciferin 4-monooxygenase (Photinus pyralis), P08659 | purified FLuc, Km substrates, luminescence inhibition | Potency, µM (series often up to 57.5 µM), usual class: inhibitors | 360,000 tested, 6.9% active; further: nearly all actives have a fitted effect of over 55% in size
Target sequence (P08659 whole entry, looked up): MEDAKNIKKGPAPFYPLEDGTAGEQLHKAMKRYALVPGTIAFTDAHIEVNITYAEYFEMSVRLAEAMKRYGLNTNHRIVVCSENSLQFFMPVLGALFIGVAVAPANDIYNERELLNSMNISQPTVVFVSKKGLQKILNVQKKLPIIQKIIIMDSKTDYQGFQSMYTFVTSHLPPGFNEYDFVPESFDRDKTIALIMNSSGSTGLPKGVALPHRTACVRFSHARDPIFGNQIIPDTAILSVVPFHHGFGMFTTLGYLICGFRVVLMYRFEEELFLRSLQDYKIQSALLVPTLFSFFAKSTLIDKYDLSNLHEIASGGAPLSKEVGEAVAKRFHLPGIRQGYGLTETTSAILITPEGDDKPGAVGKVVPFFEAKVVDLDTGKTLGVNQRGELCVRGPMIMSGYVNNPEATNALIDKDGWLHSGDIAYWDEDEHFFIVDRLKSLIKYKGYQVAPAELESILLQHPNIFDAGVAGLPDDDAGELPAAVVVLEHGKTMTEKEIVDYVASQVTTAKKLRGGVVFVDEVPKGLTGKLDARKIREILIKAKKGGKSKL
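Purified P. pyralis luciferase (10nM final) with 10uM D-luciferin and 10uM ATP (Km levels) in 50mM Tris acetate pH 7.5, 10mM Mg acetate, 0.01% Tween-20, 0.05% BSA; qHTS 6-point titration, ~60 µM downward; luminescence read.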
ELG1 genotox: qHTS screen for small molecules that induce genotoxicity in human embryonic kidney (HEK293T) cells expressing luciferase-tagged ELG1 | HEK293T ELG1-luciferase reporter, luminescence, 16 h | Potency, µM (top dose mostly 46 µM), actives largely listed as activators | 330,000 tested, 1.3% active | AID 504466, 2011; further: nearly all actives have a fitted effect of over 60% in size
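After overnight (16 hr) compound treatment at 37 °C, ELG1-luciferase HEK293T cells were lysed with ONE-Glo; luminescence quantified 30 min later at room temperature.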
ELG1 DNA repair: qHTS screen for small molecules that inhibit ELG1-dependent DNA repair in human embryonic kidney (HEK293T) cells expressing luciferase-tagged ELG1. AID 504467, 2011. 330,000 tested, 2.3% active. Potency, µM (highest dose often 46.1 µM), most hits filed as inhibitors. HEK293T ELG1-luciferase reporter, luminescence, 16 h; DNA damage induced by 5-fluorouridine; further: nearly all actives have a fitted effect of over 55% in size
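Step one: seed 2,000 cells per well. Step two: pin-transfer compound or DMSO alongside 5-fluorouridine. Step three: incubate 16 hr, 37 °C, 5% CO2. Step four: add ONE-Glo, wait 30 min, read luminescence.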
Each line names hits and unclear results; the compound was inactive in the other large screens. Sampled rows, rich in hits. Any-hit rate of the full collection: about 9.3%. The call rests on the fitted dose curve; in most records, active means well fitted curve in the direction sought with a large enough effect; inconclusive means small, poorly fitted or top-dose-only effect, or another doubt; inactive means no such curve, though single readings can be large; an effect the other way counts as inactive or inconclusive.

O=C(CCNC(=O)c1ccc([N+](=O)[O-])cc1)Nc1ccc(S(=O)(=O)N2CCOCC2)cc1	ELG1 DNA repair inconclusive (no result: SMN2 splice up)
Cc1ccc(-n2c(C)cc(C=C(C#N)C#N)c2C)cc1	FLuc counter 19µM, ELG1 DNA repair inconclusive
O=C(CSc1nnc2ccc(-c3cccnc3)nn12)Nc1cccc(F)c1	none (no result: SMN2 splice up)
CCCn1nc(NC(=O)c2ccncc2)c2cc3ccccc3nc21	ELG1 DNA repair inconclusive (no result: SMN2 splice up)
Cc1cccc(C(=O)OCC(=O)Nc2ccccc2C(=O)NC2CC2)c1	none (no result: SMN2 splice up, FLuc counter)
Oc1ccccc1-n1nc2ccc3nonc3c2n1	none (no result: SMN2 splice up)
COc1ccc(-c2nc3ccccc3s2)cc1NC(=O)c1cc2ccccc2o1	none (no result: NPC1 prom act, Rab9 prom act, ELG1 genotox, ELG1 DNA repair)
COc1ccccc1NC(=O)COC(=O)c1ccc([N+](=O)[O-])s1	none
COc1ccccc1-c1c(C)nn2c(N)c(-c3ccccc3)cnc12	FLuc counter 19µM, ELG1 DNA repair inconclusive (no result: SMN2 splice up)
CC(C)(C)NC(=O)Nc1cccc(Cl)c1Cl	none (no result: SMN2 splice up)
CC1CCN(C(=O)CSc2nc3ccccc3s2)CC1	NPC1 prom act 2.8µM, SMN2 splice up inconclusive, Rab9 prom act 2.8µM, FLuc counter 12µM, ELG1 genotox 12µM, ELG1 DNA repair inconclusive
CC1(C)CCCC2(C)C3C(O)CC2(C)C(O)C31 (stereo unspecified)	none (no result: NPC1 prom act, Rab9 prom act, FLuc counter, ELG1 genotox, ELG1 DNA repair)
COc1ccc2cc(C(=O)C3CCCN(C(=O)c4cccnc4)C3)ccc2c1 (stereo unspecified)	none (no result: SMN2 splice up)
COc1ccccc1Cn1c(/C=C/c2ccccc2)nc2ccccc21	SMN2 splice up inconclusive, Rab9 prom act inconclusive, FLuc counter 3µM, ELG1 DNA repair inconclusive
Cc1cccc(C(C)C)c1NC(=O)c1ccc(OCC2CCCO2)cc1 (stereo unspecified)	ELG1 DNA repair inconclusive (no result: NPC1 prom act, SMN2 splice up, Rab9 prom act, FLuc counter)
COc1ccccc1/C=N/N(C(C)=O)c1nc(-c2ccc(F)cc2)cs1	NPC1 prom act inconclusive, SMN2 splice up inconclusive, Rab9 prom act 6.31µM, ELG1 genotox inconclusive, ELG1 DNA repair inconclusive
COC(=O)N/N=C/c1sc(N2CCCCC2)nc1-c1cccs1	FLuc counter inconclusive
CCn1ncc(NC(=S)NCCc2ccc(OC)c(OC)c2)c1C(N)=O	none
CCCN(C(=O)CSc1nnc(-c2ccoc2C)n1N)C1CCS(=O)(=O)C1 (stereo unspecified)	ELG1 DNA repair 0.65µM
Cc1cc(Nc2ccccc2)nc2cc(O)ccc12	FLuc counter 17µM, ELG1 DNA repair inconclusive
Cc1ccc(NC(=O)c2oc3ccccc3c2C)nc1	NPC1 prom act 3.5µM, Rab9 prom act 3.2µM, FLuc counter 12µM, ELG1 genotox inconclusive, ELG1 DNA repair inconclusive (no result: SMN2 splice up)
Cc1cc2nc(CCN3CCOCC3)n(S(=O)(=O)c3ccc(C(C)(C)C)cc3)c2cc1C	ELG1 DNA repair 21µM
Cc1ccc(CSc2nnc(-c3cccnc3)o2)cc1	ELG1 genotox inconclusive, ELG1 DNA repair inconclusive
Cc1ccccc1[C@@H](NC(=O)OC(C)(C)C)C(=O)OC(C)(C)C	none (no result: SMN2 splice up)
O=C(Sc1cccc2cccnc12)c1ccccc1Br	FLuc counter 24µM, ELG1 DNA repair inconclusive (no result: SMN2 splice up)
Cc1nn(C)c(=O)n1-c1ccc(OCc2ccccc2)cc1	NPC1 prom act inconclusive, SMN2 splice up 11µM, Rab9 prom act inconclusive, FLuc counter inconclusive, ELG1 DNA repair inconclusive
COc1ccc(OCC(=O)N2CCN(c3nnc(-c4ccccc4)c4ccccc34)CC2)cc1	ELG1 DNA repair 16.4µM
CCOc1ccc2nc(NC(=O)CSc3nnc(-c4ccncc4)n3CC3CCCO3)sc2c1 (stereo unspecified)	NPC1 prom act inconclusive, Rab9 prom act inconclusive, FLuc counter 2.39µM, ELG1 genotox inconclusive, ELG1 DNA repair inconclusive
CC(CC(=O)Nc1nc2ccccc2[nH]1)c1ccccc1 (stereo unspecified)	NPC1 prom act 4.5µM, SMN2 splice up inconclusive, Rab9 prom act 4µM, FLuc counter 12µM, ELG1 genotox inconclusive, ELG1 DNA repair inconclusive
CCN(c1ccc(NC(=O)COC(=O)c2ccc(S(=O)(=O)N3CCCC3)cc2)cc1)C(C)C	ELG1 DNA repair inconclusive
